Source: the supplement of paper PMC9254222
The full ranking holds about 1,100 compounds; the median of “Renilla luciferase signal (cell health) relative to plate median” is about 0.97, and the highest 2% start at about 1.6. Many of the other results were omitted from the sample, so the highest values are more common in it than they were.

Tested on: HEK293T (UBE3A T485A transfected, BAR Wnt reporter)
Experiment: Renilla luciferase signal (cell health) relative to plate median (fold (linear ratio)); higher = higher Renilla signal
Conditions: 24 h
In short: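 Using Fugene 6, HEK293T cells in white 384-well plates (4500 cells/well; DMEM, 10% FBS, 37°C, 5% CO2) were transfected with a BAR firefly luciferase Wnt reporter, TK-Renilla and an expression plasmid. After four hours, robots dosed the chemicals at 0.01–100 uM, and a Dual-Glo luciferase readout followed 24 h later. Per-plate median-centred firefly/Renilla ratios gave Wnt activity, while per-plate median-centred raw Renilla signals gave cell health. Four biological replicates were averaged.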

| SMILES | Renilla luciferase signal (concentration: 0.01 uM) | Renilla luciferase signal (concentration: 0.1 uM) | Renilla luciferase signal (concentration: 1 uM) | Renilla luciferase signal (concentration: 10 uM) | Renilla luciferase signal (concentration: 100 uM) |
| --- | --- | --- | --- | --- | --- |
| CC(O)CCO (centres undefined) [1,3-Butanediol] |  | 1.06 | 1.08 | 1.16 | 1.47 |
| COc1nn(CSP(=S)(OC)OC)c(=O)s1 [Methidathion] | 0.805 | 0.65 | 0.845 | 0.715 | 0.562 |
| O=C(O)c1c(Cl)ccc2cc(Cl)cnc12 [Quinclorac] | 1.12 | 1.11 | 0.984 | 1.04 | 1.88 |
| CCCCN(CC)c1c([N+](=O)[O-])cc(C(F)(F)F)cc1[N+](=O)[O-] [Benfluralin] | 1.12 | 0.838 | 0.99 | 0.917 | 1.31 |
| CCCSP(=O)(OCC)SCCC [Ethoprop] | 1.13 | 0.976 | 1.08 | 1.1 | 1.86 |
| CCCCCOC(=O)c1ccccc1C(=O)OCCCCC [Dipentyl phthalate] |  | 0.95 | 0.861 | 0.91 | 1.18 |
| [N-]=[N+]=[N-].[Na+] [Sodium Azide] | 1.38 |  | 1.01 | 1.05 |  |
| C#CCN1C(=O)COc2cc(F)c(N3C(=O)C4=C(CCCC4)C3=O)cc21 [Flumioxazin] | 1.13 | 1.14 | 0.954 | 1.11 | 0.949 |
| CCCOC/C(=N\c1ccc(Cl)cc1C(F)(F)F)n1ccnc1 [Triflumizole] | 0.984 | 0.937 | 0.992 | 0.929 | 1.45 |
| CCNc1nc(Cl)nc(NC(C)(C)C)n1 [Terbutylazine] |  | 0.934 | 1.02 | 0.978 | 0.981 |
| Cc1ccc(N)cc1 [4-Methylaniline] |  | 0.71 | 0.873 | 0.684 | 0.856 |
| COP(=O)(OC)O/C(C)=C/C(=O)N(C)C [Dicrotophos] | 1.19 | 1.16 | 0.994 | 1.09 | 1.78 |
| CNC(=S)[S-].O.O.O.[Na+] [Metam-sodium hydrate] | 1.32 | 1.02 | 1.07 | 1.06 | 1.67 |
| CS(=O)(=O)c1cc(C(F)(F)F)ccc1C(=O)c1cnoc1C1CC1 [Isoxaflutole] | 0.938 | 0.74 | 0.954 | 0.778 | 2.79 |
| Cc1cc(O)ccc1Cl [4-Chloro-3-methylphenol] |  | 0.999 | 1.09 | 0.977 | 1.06 |
| CCCCC(CC)COC(=O)CCCCC(=O)OCC(CC)CCCC (centres undefined) [Di(2-ethylhexyl) adipate] |  | 1.15 | 1.09 | 1.28 | 1.76 |
| CCCCOC(=O)c1ccccc1C(=O)OCc1ccccc1 [Benzyl butyl phthalate] |  | 1.05 | 1.23 | 1.28 | 1.04 |
| O=C1c2ccccc2C(=O)N1SC(Cl)(Cl)Cl [Folpet] | 1.08 | 1.03 | 1.08 | 1.17 | 0.0353 |
| CCNC(=O)NC(=O)/C(C#N)=N/OC [Cymoxanil] | 1.26 | 1.16 | 1.08 | 1.15 | 2.39 |
| FC(F)C(F)(F)OCC(Cn1cncn1)c1ccc(Cl)cc1Cl (centres undefined) [Tetraconazole] | 1.01 | 1.09 | 0.957 | 0.997 | 0.0289 |
| O=S(=O)(O)C(F)(F)C(F)(F)C(F)(F)C(F)(F)C(F)(F)C(F)(F)C(F)(F)C(F)(F)F | 0.967 | 0.956 | 0.993 | 0.948 | 0.944 |
| O=C(O)C(Cl)(Cl)Cl [Trichloroacetic acid] |  | 0.932 | 1.09 | 1.11 | 1.35 |

| SMILES | Renilla luciferase signal (concentration: 0.01 uM) | Renilla luciferase signal (concentration: 0.1 uM) | Renilla luciferase signal (concentration: 1 uM) | Renilla luciferase signal (concentration: 10 uM) | Renilla luciferase signal (concentration: 100 uM) |
| --- | --- | --- | --- | --- | --- |
| CO/N=C(/C1=NOCCO1)c1ccccc1Oc1ncnc(Oc2ccccc2Cl)c1F [Fluoxastrobin] | 0.875 | 0.941 | 1.05 | 0.383 | 1.63 |
| COP(=O)(OC)OC=C(Cl)Cl [Dichlorvos] | 1.12 | 0.778 | 0.818 | 0.853 | 0.717 |
| CN(C)c1ccc(C(=O)c2ccc(N(C)C)cc2)cc1 [Michler's ketone] |  | 1.09 | 1.03 | 0.702 | 0.267 |
| COC(=O)NS(=O)(=O)c1ccc(N)cc1 [Asulam] | 1.08 | 1.11 | 0.923 | 0.97 | 2 |
| O=C(Nc1ccc2[nH]ccc2c1)c1cc2cc(F)ccc2n1Cc1cccc(F)c1 |  | 1.07 | 1.02 | 0.543 | 0.0428 |
| CS(=O)(=O)c1ccc(C(=O)C2C(=O)CCCC2=O)c([N+](=O)[O-])c1 [Mesotrione] | 0.834 | 0.808 | 0.956 | 1.03 | 1.39 |
| C1=Cc2cccc3cccc1c23 [Acenaphthylene] |  | 0.739 | 0.666 | 0.684 | 0.683 |
| CCOP(=O)(OCC)Oc1cc(C)nc(C(C)C)n1 [Diazoxon] | 1.03 | 0.822 | 0.982 | 0.982 | 1.37 |
| CSC1=N[C@@](C)(c2ccccc2)C(=O)N1Nc1ccccc1 [Fenamidone] | 0.641 | 0.774 | 0.785 | 0.525 | 0.165 |
| N=C(Nc1ccccc1)Nc1ccccc1 [1,3-Diphenylguanidine] |  | 1.03 | 0.989 | 0.895 | 0.887 |
| CCOC(=O)COc1cc(-c2nn(C)c(OC(F)F)c2Cl)c(F)cc1Cl [Pyraflufen-ethyl] | 0.786 | 0.651 | 0.92 | 0.846 | 1.17 |
| CCOP(=S)(Oc1cnc(C(C)(C)C)nc1)OC(C)C (centres undefined) [Tebupirimfos] | 1.07 | 1.22 | 1.16 | 1.08 | 1.4 |
| CCOP(=S)(OCC)SCSP(=S)(OCC)OCC [Ethion] |  | 0.929 | 0.935 | 0.973 | 1.13 |
| CCCCOC(=O)c1ccccc1C(=O)O [Monobutyl phthalate] | 0.968 | 0.862 | 0.73 | 1.21 | 2.17 |
| CC(C)(C)c1ccccc1O [2-tert-Butylphenol] |  | 0.823 | 0.913 | 0.724 | 0.378 |
| O=S1OCC2C(CO1)C1(Cl)C(Cl)=C(Cl)C2(Cl)C1(Cl)Cl (centres undefined) [Endosulfan] | 1.05 | 1.05 | 1.02 | 1.13 | 1.06 |
| c1cc2ccc3cccc4ccc(c1)c2c34 [Pyrene] |  | 0.967 | 0.928 | 1.05 | 0.889 |
| [N-]=[N+]=[N-].[Na+] [Sodium azide] |  | 1.11 |  |  | 1.29 |
| CCOc1ccc(C(C)(C)COCc2cccc(Oc3ccccc3)c2)cc1 [Etofenprox] |  | 1.01 | 1.12 | 0.95 | 1.14 |
| CN1C2CC(OC(=O)C(CO)c3ccccc3)CC1C1OC12 (centres undefined) [Scopolamine] | 0.78 | 0.722 | 0.931 | 0.834 | 1.62 |
| CN(C)C(=O)Nc1ccc(Cl)cc1 [Monuron] |  | 1.07 | 1.08 | 1.08 | 0.972 |
| CCC(C)(C)c1ccc(O)c(C(C)(C)CC)c1 [2,4-Bis(2-methylbutan-2-yl)phenol] |  | 1.05 | 1.07 | 0.955 | 1.13 |

| SMILES | Renilla luciferase signal (concentration: 0.01 uM) | Renilla luciferase signal (concentration: 0.1 uM) | Renilla luciferase signal (concentration: 1 uM) | Renilla luciferase signal (concentration: 10 uM) | Renilla luciferase signal (concentration: 100 uM) |
| --- | --- | --- | --- | --- | --- |
| CCC(C)Nc1c([N+](=O)[O-])cc(C(C)(C)C)cc1[N+](=O)[O-] (centres undefined) [Butralin] | 0.921 | 1.06 | 0.989 | 1.04 | 1.94 |
| Cc1ccc(N)cc1N [2,4-Diaminotoluene] |  | 1.12 | 1.22 | 1.09 | 1.45 |
| O=c1n(Cl)c(=O)n(Cl)c(=O)n1Cl [Symclosene] | 1.05 | 0.995 | 0.923 | 1.18 | 1.88 |
| CCCCOCN(C(=O)CCl)c1c(CC)cccc1CC [Butachlor] | 0.877 | 0.813 | 0.902 | 0.865 | 0.895 |
| C[N+]1(C)CCCCC1.[Cl-] [Mepiquat chloride] | 1.1 | 1.08 | 1.06 | 1.02 | 1.31 |
| Cc1cccc(N)c1N [2,3-Diaminotoluene] |  | 0.728 | 0.75 | 0.772 | 0.198 |
| O=P(Oc1ccccc1)(Oc1ccccc1)Oc1ccccc1 [Triphenyl phosphate] |  | 0.815 | 0.778 | 0.825 | 1.02 |
| CC(Oc1ccc(Cl)cc1Cl)C(=O)O (centres undefined) [Dichlorprop] | 0.843 | 0.959 | 0.959 | 1.04 | 1.6 |
| Cc1ccccc1[N+](=O)[O-] [2-Nitrotoluene] |  | 1.24 | 1.08 | 1.14 | 1.33 |
| CCCN(CC)CC1COC2(CCC(C(C)(C)C)CC2)O1 (centres undefined) [Spiroxamine] | 0.835 | 1.34 | 1.13 | 1.06 | 0.0856 |
| Fc1ccc(Oc2ccnc3cc(Cl)cc(Cl)c23)cc1 [Quinoxyfen] | 0.918 | 0.865 | 0.93 | 1.03 | 0.994 |
| O=C1C2CC=CCC2C(=O)N1SC(Cl)(Cl)Cl (centres undefined) [Captan] | 1.19 | 1.04 | 0.975 | 1.02 | 0.036 |
| [OH][Sn]([c]1ccccc1)([c]1ccccc1)[c]1ccccc1 [Triphenyltin hydroxide] | 0.857 | 0.622 | 0.135 | 0.0103 | 0.0121 |
| Clc1cccc(Cl)c1Cl [1,2,3-Trichlorobenzene] |  | 1.21 | 0.959 | 1.18 | 1.43 |
| OCCCBr [3-Bromo-1-propanol] |  | 0.865 | 0.896 | 0.988 | 0.976 |
| O=C1CCCO1 [4-Butyrolactone] |  | 0.916 | 0.91 | 0.928 | 1.07 |
| CC(C)Oc1cccc(NC(=O)c2ccccc2C(F)(F)F)c1 [Flutolanil] | 0.958 | 0.913 | 0.934 | 0.913 | 1.07 |
| CCOc1nc(F)cc2nc(S(=O)(=O)Nc3c(Cl)cccc3Cl)nn12 [Diclosulam] | 0.684 | 0.741 | 1.03 | 0.878 | 0.911 |
| COC(=O)N(OC)c1ccccc1COc1ccn(-c2ccc(Cl)cc2)n1 [Pyraclostrobin] | 1.35 | 0.995 | 0.707 | 0.149 | 0.113 |
| CCC(C)(C)c1ccc(O)cc1 [4-(2-Methylbutan-2-yl)phenol] |  | 0.874 | 0.809 | 0.795 | 0.442 |
| CCC(C)(NC(=O)c1cc(Cl)c(C)c(Cl)c1)C(=O)CCl (centres undefined) [Zoxamide] | 1.25 | 1.05 | 0.961 | 0.117 | 0.0244 |
